Results with a measured potency or affinity are listed apart. Calls of active or inactive are those of the source.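 Rule for the calls: active = cell killing with a fitted half-effect concentration at or below twice the top valid dose; inconclusive = flat curve with 30 to 70 percent drop, or poor fit; inactive = the rest.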
Test: viability loss in HEK293T kidney cells – cell-based, ATP luminescence, cherry-pick, set 6, cytotoxicity control, dose response (AID 1053126);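 note: 0% = neutral control wells and -100% = mitoxantrone 10 µM positive control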
Settings: CellTiter-Glo ATP luminescence, 72 h; series mostly up to 26 µM; activity change, negative = cytotoxicity: at the top concentration

Structure (SMILES)	activity change, negative = cytotoxicity
N#CC1=C(N)OC2=C(C(=O)CCC2)C1c1cc2c(cc1Br)OCO2 (configuration not stated)	-8% (inactive)
Nn1c(SCC(=O)N2CCCC2)nnc1-c1cccs1	-3.98% (inactive)
O=[N+]([O-])c1cccc(-c2n[nH]c(=S)n2-c2ccc(Br)cc2)c1	12.7% (inactive)
CCNC(=O)c1cc2c(=O)n3cccc(C)c3nc2n(Cc2ccc(C)cc2)c1=N	-19.1% (inactive)
Cc1ccc(C(=O)OCC(=O)Nc2c(C)nn(-c3ccccc3)c2C)c(O)c1	25.2% (inactive)
[O-]/[N+](=C/c1ccccc1)c1ccccc1	-8.31% (inactive)
Cc1cccn2c(=O)c3cc(C(=O)NCC4CCCO4)c(=N)n(CC4CCCO4)c3nc12 (configuration not stated)	1.69% (inactive)
COc1ccc(C2C3=C(CCCC3=O)N(CC(=O)O)C3=C2C(=O)CCC3)cc1Cl	-6.96% (inactive)
CC1=C(C(=O)N2CCN(c3cc(C)ccc3C)CC2)C2(CCCCC2)OC1=O	-3.96% (inactive)
CC1CCCCN1Cc1c(O)ccc2c(=O)c(-c3nc4ccccc4s3)coc12 (configuration not stated)	-6.86% (inactive)
O=c1c2ccccc2n(CC(O)CN2CCCCC2)c2ccccc12 (configuration not stated)	-7.07% (inactive)
COc1ccc(C2CC(c3cccs3)=NN2c2nc(C)c(C(C)=O)s2)cc1OC (configuration not stated)	82.2% (inactive)
COc1ccc(CCN=C(N)NS(=O)(=O)c2ccc(F)cc2)cc1	-15.2% (inactive)
CC(=O)c1cc2ccc(O)cc2oc1=O	-5.76% (inactive)
CC(=O)Oc1ccc2cc(-c3nc4ccccc4n3C)c(=O)oc2c1	-5.92% (inactive)
CCCCN(CCCC)CC(O)Cn1c2ccccc2c(=O)c2ccccc21 (configuration not stated)	0.815% (inactive)
Cc1ccc(NC(=O)Nc2ccnc(-c3cccnc3)n2)cc1	-11.9% (inactive)
Cc1cccn2c(=O)c(/C=C(\C#N)C(=O)NC3CCS(=O)(=O)C3)c(N3CCC(C(N)=O)CC3)nc12 (configuration not stated)	-17% (inactive)
COc1ccc(Br)c(Cn2c(C)c(C(=O)NCc3ccc4c(c3)OCCO4)sc2=O)c1	-13.7% (inactive)

Structure (SMILES)	activity change, negative = cytotoxicity
COc1cccc2c(=O)c3c(cnn3C)n(C)c12	-2.97% (inactive)
CCOc1ccc2nc(NCCCNS(=O)(=O)c3ccc(F)cc3)c(C#N)cc2c1	-10.3% (inactive)
CCCCCCc1cc2cc(S(=O)(=O)c3ccc(F)cc3)c(=O)oc2cc1O	48.1% [at 12 µM] (inactive)
O=C(Nc1ccc(-c2ccco2)cc1)C1CCCN(Cc2ccco2)C1 (configuration not stated)	-13.4% (inactive)
CCN(CC)CCNC(=O)c1sc2nc(-c3ccccc3)cn2c1C	10.8% (inactive)
O=c1oc2c(CN3CCCCC3)c(O)ccc2cc1-c1nc2ccccc2[nH]1	-14.8% (inactive)
Cc1oc(/N=C/c2ccc(O)cc2O)c(C#N)c1C	-8.77% (inactive)
Fc1ccc(-c2nc3ccccn3c2NCc2ccc3c(c2)OCO3)cc1	-10.2% (inactive)
Cc1ccc(S(=O)(=O)CCC(=O)OCC(=O)Nc2cccc(S(=O)(=O)N3CCCCC3)c2)cc1	-10.6% (inactive)
N=c1oc2cc(O)ccc2cc1C(=O)Nc1nc2ccccc2s1	-12.6% (inactive)
COc1ccc(C(=O)c2sc3nc(-c4ccc(OC)cc4)ccc3c2N)cc1	36.5% (inactive)
O=C(Cc1csc(-c2ccccc2)n1)NCc1ccccc1F	9.15% (inactive)
CCOc1ccc2nc(NCCNC(=O)CC)c(C#N)cc2c1	-1.9% (inactive)
Cc1cc(C)nc(SCC(=O)Nc2ccc(S(=O)(=O)Nc3onc(C)c3C)cc2)n1	-1.79% (inactive)
CC(=O)c1cc2c(ccc3ccccc32)oc1=O	-0.836% (inactive)
CCOC(=O)c1cc2c(=O)n3cccc(C)c3nc2n(CC(C)C)c1=NC(=O)c1ccco1	-0.128% (inactive)
Cc1cc(CNC(=O)c2ccc3c(c2)OCO3)c2ccccc2n1	-7.76% (inactive)
CCc1nc2ccc(C(=O)NCCc3c[nH]c4ccccc34)cn2c1N(C=O)CCC(C)C	-10.7% (inactive)

From PubChem BioAssay AID1053126 (Broad Institute, 2014)
